Results as given in the supplement of paper PMC11219838.

Key:
Conditions in all cases: 60 µM; 5 days; temperature: 20 °C
Meloidogyne hapla J2 = experiment: proportion of mobile M. hapla J2 relative to DMSO control (fraction of DMSO control); higher = more viable, less nematicidal, active = 0.7 or less
Method in brief: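 Sealed 96-well plates, each well holding around 25 M. hapla J2 in distilled water with compound pinned to 60 µM final (0.6% v/v DMSO), were shaken at 200 rpm for 5 days at 20 °C. Then 2 µL of 1 M NaOH was added to each well. Microscope-scored mobility was normalised to the mean of DMSO-only wells from the same plate. Eight such wells were on each plate, and the two biological replicates were averaged.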

[1] = tested on: Caenorhabditis elegans dauer (daf-2(e1370)); experiment: proportion of mobile C. elegans dauer larvae relative to DMSO control (fraction of DMSO control); higher = more viable, less nematicidal, active = 0.63 or less; extreme values may be limits of the assay
Method in brief: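 Compound was added by pinning to 60 µM final, giving 0.6% v/v DMSO, in 96-well plates containing about 20 C. elegans dauers per well in liquid NGM. These dauers came from synchronized larvae held on MYOB plates with E. coli OP50 for 48 h at 25 °C. Plates were sealed and shaken at 200 rpm at 20 °C for 5 days. Under a dissection microscope, the proportion of mobile worms was scored relative to DMSO wells, and two biological replicates were averaged.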

Ditylenchus dipsaci = experiment: proportion of mobile D. dipsaci (mixed stage) relative to DMSO control (fraction of DMSO control); higher = more viable, less nematicidal, active = 0.86 or less; extreme values may be limits of the assay
Method in brief: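 Mobility, expressed relative to DMSO controls, is the mean of two biological replicates. The test organisms were D. dipsaci grown on pea plants in Gamborg B-5 agar and extracted into water by filter funnel, with about 20 added per well of a 96-well plate in distilled water. Compound was pinned to 60 µM final (0.6% v/v DMSO), plates were sealed and shaken at 200 rpm for 5 days at 20 °C, and mobile worms were scored under a microscope once 2 µL 1 M NaOH had been added.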

CCCCCSc1nnc(-c2ccc(Cl)cc2Cl)o1
inactive: proportion of mobile M. hapla J2 (Meloidogyne hapla J2) 0.96 | proportion of mobile C. elegans dauer larvae [1] 1 | proportion of mobile D. dipsaci (Ditylenchus dipsaci) 1

c1ccc2c(OCc3nc(-c4ccncc4)no3)cccc2c1
inactive: proportion of mobile M. hapla J2 (Meloidogyne hapla J2) 0.979 | proportion of mobile C. elegans dauer larvae [1] 1 | proportion of mobile D. dipsaci (Ditylenchus dipsaci) 1

CCOc1ccccc1-c1nnc(SCc2ccccc2)o1
inactive: proportion of mobile M. hapla J2 (Meloidogyne hapla J2) 0.891 | proportion of mobile C. elegans dauer larvae [1] 1 | proportion of mobile D. dipsaci (Ditylenchus dipsaci) 1

COc1ccc(-c2nnc(SCC(=O)Nc3ccc(C)cc3Br)o2)cc1
inactive: proportion of mobile M. hapla J2 (Meloidogyne hapla J2) 1.01 | proportion of mobile C. elegans dauer larvae [1] 1 | proportion of mobile D. dipsaci (Ditylenchus dipsaci) 1

Clc1cccc(OCc2nc(-c3ccncc3)no2)c1
inactive: proportion of mobile M. hapla J2 (Meloidogyne hapla J2) 0.85 | proportion of mobile C. elegans dauer larvae [1] 1 | proportion of mobile D. dipsaci (Ditylenchus dipsaci) 1

Cc1ccc(-c2noc(COc3ccccc3Cl)n2)cc1
inactive: proportion of mobile M. hapla J2 (Meloidogyne hapla J2) 0.96 | proportion of mobile C. elegans dauer larvae [1] 1 | proportion of mobile D. dipsaci (Ditylenchus dipsaci) 1

Clc1ccccc1-c1noc(-c2cccnc2)n1
inactive: proportion of mobile M. hapla J2 (Meloidogyne hapla J2) 0.883 | proportion of mobile C. elegans dauer larvae [1] 1 | proportion of mobile D. dipsaci (Ditylenchus dipsaci) 1

O=C(CSc1nnc(-c2ccco2)o1)Nc1cccc(C(F)(F)F)c1
inactive: proportion of mobile M. hapla J2 (Meloidogyne hapla J2) 0.879 | proportion of mobile C. elegans dauer larvae [1] 1 | proportion of mobile D. dipsaci (Ditylenchus dipsaci) 1

O=C(Nc1ccccc1-c1nc(-c2cccnc2)no1)c1ccc(Cl)cc1
inactive: proportion of mobile M. hapla J2 (Meloidogyne hapla J2) 0.98 | proportion of mobile C. elegans dauer larvae [1] 1 | proportion of mobile D. dipsaci (Ditylenchus dipsaci) 1

COc1cccc(-c2noc(COc3cccc(C)c3)n2)c1
inactive: proportion of mobile M. hapla J2 (Meloidogyne hapla J2) 0.995 | proportion of mobile C. elegans dauer larvae [1] 1 | proportion of mobile D. dipsaci (Ditylenchus dipsaci) 1

CCOc1ccccc1-c1nnc(SCC(=O)Nc2ccccc2)o1
inactive: proportion of mobile M. hapla J2 (Meloidogyne hapla J2) 0.907 | proportion of mobile C. elegans dauer larvae [1] 1 | proportion of mobile D. dipsaci (Ditylenchus dipsaci) 1

Cc1ccccc1-c1nc(-c2cccc(NC(=O)c3cccs3)c2)no1
inactive: proportion of mobile M. hapla J2 (Meloidogyne hapla J2) 0.959 | proportion of mobile C. elegans dauer larvae [1] 1 | proportion of mobile D. dipsaci (Ditylenchus dipsaci) 1

Cc1cc(Cl)ccc1OCc1nc(-c2ccccc2)no1
inactive: proportion of mobile M. hapla J2 (Meloidogyne hapla J2) 1.02 | proportion of mobile C. elegans dauer larvae [1] 1 | proportion of mobile D. dipsaci (Ditylenchus dipsaci) 1
